# Test results published in PubChem BioAssay.
# Activity calls are given as the source filed them. Unless noted, the rule behind the calls is not given here.
# Legend:
# [1] = anti-His antibody binders, primary screen, artefact control for SMM control protein annotation, biochemical, small-molecule microarray, 635 nm fluorescence (AID 1128); conditions: anti-His Alexa647 antibody binding, higher = more signal;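 note: score merges feature fluorescence with signal-to-noise for each printed compound spot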
# [2] = system: Human papillomavirus type 1a E7 protein (residues 1-88); assay: HPV1a E7 small-molecule binders, primary screen, biochemical, small-molecule microarray, residues 1-88, 635 nm (AID 1129); conditions: small-molecule microarray binding, fluorescence 635 nm; higher = more signal
# [3] = target: Focal adhesion kinase 1 (Homo sapiens) (UniProt Q05397); assay: small-molecule microarray binders of FAK, primary screen, biochemical, 635/667 nm fluorescence, BSA, DTT (AID 1130); conditions: PTK2 binding, 635 nm fluorescence, higher = more signal;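 note: composite of spot emission at 667 nm and signal to noise over triplicate slides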
# Focal adhesion kinase 1 (Homo sapiens), sequence (Q05397 whole entry, looked up): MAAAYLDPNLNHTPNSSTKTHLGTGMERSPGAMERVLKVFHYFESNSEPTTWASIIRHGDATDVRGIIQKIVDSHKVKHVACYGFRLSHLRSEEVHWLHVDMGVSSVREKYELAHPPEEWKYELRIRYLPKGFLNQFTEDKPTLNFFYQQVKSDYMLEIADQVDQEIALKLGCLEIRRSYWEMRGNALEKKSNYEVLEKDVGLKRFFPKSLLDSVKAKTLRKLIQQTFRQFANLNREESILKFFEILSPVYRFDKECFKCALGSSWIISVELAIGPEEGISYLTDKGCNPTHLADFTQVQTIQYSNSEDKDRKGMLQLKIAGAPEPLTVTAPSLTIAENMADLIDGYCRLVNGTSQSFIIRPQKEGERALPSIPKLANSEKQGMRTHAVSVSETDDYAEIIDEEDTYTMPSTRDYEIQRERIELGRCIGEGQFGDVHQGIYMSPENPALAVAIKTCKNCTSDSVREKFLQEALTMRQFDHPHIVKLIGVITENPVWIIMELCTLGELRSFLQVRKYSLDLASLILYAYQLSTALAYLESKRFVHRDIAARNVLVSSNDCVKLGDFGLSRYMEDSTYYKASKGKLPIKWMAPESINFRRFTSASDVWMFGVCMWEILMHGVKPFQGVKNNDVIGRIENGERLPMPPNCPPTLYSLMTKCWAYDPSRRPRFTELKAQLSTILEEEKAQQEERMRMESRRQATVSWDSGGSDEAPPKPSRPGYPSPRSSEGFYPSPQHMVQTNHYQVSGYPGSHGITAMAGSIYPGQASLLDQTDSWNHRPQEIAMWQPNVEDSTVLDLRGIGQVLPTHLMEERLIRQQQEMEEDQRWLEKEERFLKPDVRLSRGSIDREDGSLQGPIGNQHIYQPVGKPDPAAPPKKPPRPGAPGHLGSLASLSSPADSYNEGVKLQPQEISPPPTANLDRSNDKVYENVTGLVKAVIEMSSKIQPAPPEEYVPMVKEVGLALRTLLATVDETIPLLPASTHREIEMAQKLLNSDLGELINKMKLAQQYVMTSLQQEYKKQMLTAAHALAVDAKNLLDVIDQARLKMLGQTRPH
# [4] = system: Fibrinogen (Alexa647-labelled); assay: fibrinogen binders on compound microarrays, profiling panel, artefact control for SMM control-protein annotation, biochemical, small-molecule microarray, 635/667 nm fluorescence (AID 1131); conditions: fibrinogen-A647 binding fluorescence, higher = more signal;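 note: z-score merges 667 nm fluorescence with per-spot signal-to-noise over triplicate slides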
# [5] = target: Follistatin (Homo sapiens) (UniProt P19883); assay: follistatin binders on small-molecule microarrays, primary screen, biochemical, small-molecule microarray, 635/667 nm fluorescence (AID 1132); conditions: FST binding, 635 nm fluorescence, higher = more signal
# Follistatin (Homo sapiens), sequence (P19883 whole entry, looked up): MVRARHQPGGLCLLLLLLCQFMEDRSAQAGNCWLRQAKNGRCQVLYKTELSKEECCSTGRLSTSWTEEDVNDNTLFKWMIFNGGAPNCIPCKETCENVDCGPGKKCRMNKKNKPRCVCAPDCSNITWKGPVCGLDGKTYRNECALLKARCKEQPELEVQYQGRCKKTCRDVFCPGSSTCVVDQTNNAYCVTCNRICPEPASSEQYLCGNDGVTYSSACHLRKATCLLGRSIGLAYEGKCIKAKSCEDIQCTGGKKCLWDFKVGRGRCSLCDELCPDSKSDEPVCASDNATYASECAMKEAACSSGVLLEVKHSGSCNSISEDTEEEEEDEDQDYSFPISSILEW
# [6] = target: Fibroblast growth factor 2 (Homo sapiens) (UniProt P09038); assay: FGF2 binders on small-molecule microarrays, primary screen, biochemical, small-molecule microarray, 635/667 nm fluorescence (AID 1133); conditions: small-molecule microarray binding, FGF2, fluorescence 635/667; higher = more signal
# Fibroblast growth factor 2 (Homo sapiens), sequence (P09038 whole entry, looked up): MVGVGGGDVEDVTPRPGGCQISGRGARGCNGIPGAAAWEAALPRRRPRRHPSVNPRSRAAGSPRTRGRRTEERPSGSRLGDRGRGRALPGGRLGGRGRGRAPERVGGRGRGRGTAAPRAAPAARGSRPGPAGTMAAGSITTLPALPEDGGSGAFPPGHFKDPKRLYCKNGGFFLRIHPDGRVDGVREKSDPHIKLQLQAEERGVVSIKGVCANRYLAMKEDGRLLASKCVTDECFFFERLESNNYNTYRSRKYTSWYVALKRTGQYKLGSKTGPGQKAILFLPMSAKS
# [7] = mitochondrial membrane potential change in A549 cells, profiling panel, cell-based, JC-1 fluorescence, basal, 24 h, 100 nL (AID 1138); conditions: higher = more signal;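 note: A549 lung adenocarcinoma cells under basal conditions with no added stimulus; test concentration not given here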
# Lefty1 = Lefty1 binders on small-molecule microarrays, primary screen, biochemical, small-molecule microarray, 635/667 nm fluorescence (AID 1139); conditions: small-molecule microarray binding, fluorescence 635/667; higher = more signal
# [8] = system: wheat germ agglutinin (Triticum aestivum), Alexa647-labelled; assay: wheat germ agglutinin binders on compound microarrays, profiling panel, artefact control for SMM control-protein annotation, biochemical, small-molecule microarray, 635/667 nm fluorescence (AID 1140); conditions: WGA-A647 binding, 635 nm fluorescence, higher = more signal;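 note: score merges 667 nm feature emission with signal to noise over triplicate slides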
# [9] = target: Luciferin 4-monooxygenase (Photinus pyralis) (UniProt P08659); assay: firefly luciferase enzyme inhibitors, primary screen, biochemical, luminescence, purified enzyme, 2006 set (AID 1141); conditions: SteadyGlo luminescence, 30 min, higher = more signal, called active from +8 up or from −8 down;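 note: cell-free assay with purified firefly luciferase at 100 ng per well in PBS; test concentration not given here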
# Luciferin 4-monooxygenase (Photinus pyralis), sequence (P08659 whole entry, looked up): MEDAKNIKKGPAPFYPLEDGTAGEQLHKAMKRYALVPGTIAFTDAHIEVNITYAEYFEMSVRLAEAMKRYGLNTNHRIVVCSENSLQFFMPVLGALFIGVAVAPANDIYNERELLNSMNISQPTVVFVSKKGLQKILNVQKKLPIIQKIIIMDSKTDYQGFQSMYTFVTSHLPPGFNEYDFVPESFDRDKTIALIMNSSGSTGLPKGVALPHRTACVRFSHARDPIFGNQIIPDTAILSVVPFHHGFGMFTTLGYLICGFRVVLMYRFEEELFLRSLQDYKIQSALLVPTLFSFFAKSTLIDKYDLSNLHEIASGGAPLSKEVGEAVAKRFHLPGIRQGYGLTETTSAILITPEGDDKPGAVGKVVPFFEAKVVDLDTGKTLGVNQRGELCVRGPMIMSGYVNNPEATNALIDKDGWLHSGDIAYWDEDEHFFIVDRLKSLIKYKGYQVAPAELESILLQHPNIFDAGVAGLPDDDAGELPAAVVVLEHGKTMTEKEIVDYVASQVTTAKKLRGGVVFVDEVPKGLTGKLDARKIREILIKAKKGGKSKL
# [10] = system: Wnt5a (protein binding on small-molecule microarray); assay: Wnt5a binders on small-molecule microarray, primary screen, biophysical, 635/667 nm fluorescence (AID 1142); conditions: 635 nm fluorescence, higher = more signal;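 note: fluorescence read at 667 nm with signal to noise per printed feature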
# [11] = cell viability in Huh7 cells, primary screen, cytotoxicity control for HCV replication inhibitor project, CellTiter-Glo luminescence, basal, 48 h (AID 1143); conditions: Huh7 HCV replicon, higher = more signal, called active from +8 up or from −8 down;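 note: Huh7 hepatoma cells carrying a hepatitis C replication reporter with no stimulus; test concentration not given here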
# [12] = P. aeruginosa biofilm formation inhibitors, primary screen, PAO1 strain, BacTiter-Glo luminescence, LB-PBS (AID 1144); conditions: 12 h, higher = more signal
# [13] = CREB reporter modulators without forskolin, primary screen, cell-based, PC12, CRE-LacZ reporter, unstimulated (AID 1145); conditions: no forskolin, luminescence, 4.5 h, higher = more signal, called active from +8 up or from −8 down
# [14] = CREB reporter modulators under forskolin, primary screen, cell-based, PC12, CRE-LacZ reporter, forskolin-stimulated (AID 1146); conditions: luminescence, 4.5 h, higher = more signal, called active from +8 up or from −8 down;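 note: PC12 cells with 6xCRE LacZ reporter stimulated by forskolin 10 µM; beta-galactosidase reporter signal reflecting CREB driven transcription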
# [15] = target: Streptavidin (Streptomyces avidinii) (UniProt P22629); assay: streptavidin binders on small-molecule microarray, primary screen, artefact control for SMM compound annotation, biophysical, 635/667 nm fluorescence (AID 1147); conditions: streptavidin binding, higher = more signal;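 note: signal reflects streptavidin binding to arrayed compounds as a control protein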
# Streptavidin (Streptomyces avidinii), sequence (P22629 whole entry, looked up): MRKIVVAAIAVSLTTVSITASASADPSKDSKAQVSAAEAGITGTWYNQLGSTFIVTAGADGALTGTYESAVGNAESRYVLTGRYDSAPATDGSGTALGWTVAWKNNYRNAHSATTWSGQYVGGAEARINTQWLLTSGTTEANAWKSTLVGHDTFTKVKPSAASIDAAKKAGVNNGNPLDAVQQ
# [16] = small-molecule binders of probe aInhba, primary screen, biochemical, small-molecule microarray, 635/667 nm fluorescence (AID 1148); conditions: higher = more signal;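 note: score merges 667nm spot fluorescence with signal-to-noise for antibody binding to printed compounds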
# Torsin-1A (Homo sapiens) [17] = target: Torsin-1A (Homo sapiens) (UniProt O14656); assay: torsin A binders from cell lysate, primary screen, small-molecule microarray, wild-type, 635/667 nm (AID 1149); conditions: COS7 hTOR1A-WT lysate, 635 nm fluorescence, higher = more signal
# Torsin-1A (Homo sapiens), sequence (O14656 whole entry, looked up): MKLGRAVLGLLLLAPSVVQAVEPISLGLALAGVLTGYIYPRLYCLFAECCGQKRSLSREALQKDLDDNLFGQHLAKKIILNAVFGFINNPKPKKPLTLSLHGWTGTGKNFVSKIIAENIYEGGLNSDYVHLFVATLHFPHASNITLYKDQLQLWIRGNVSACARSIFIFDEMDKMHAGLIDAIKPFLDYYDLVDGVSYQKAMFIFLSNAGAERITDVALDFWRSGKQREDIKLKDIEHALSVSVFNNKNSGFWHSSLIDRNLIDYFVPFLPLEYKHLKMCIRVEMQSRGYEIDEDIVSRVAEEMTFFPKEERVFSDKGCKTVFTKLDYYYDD
# Torsin-1A (Homo sapiens) [18] = target: Torsin-1A (Homo sapiens) (UniProt O14656); assay: small-molecule binders of mutant TOR1A in lysate, primary screen, cell lysate, small-molecule microarray, COS7 lysate, 635/667 nm fluorescence (AID 1150); conditions: COS7 hTOR1A mutant lysate, 635 nm fluorescence, higher = more signal;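 note: score pools 667 nm emission and signal to noise measuring lysate protein binding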
# [19] = system: Sonic hedgehog protein (Shh); assay: small-molecule binders of Shh protein, primary screen, biochemical, small-molecule microarray, 635/667 nm fluorescence (AID 1151); conditions: small-molecule microarray binding, 635 nm fluorescence; higher = more signal;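 note: Shh protein binding to compounds spotted on small-molecule microarray slides; score combines spot fluorescence intensity with signal-to-noise across triplicate slides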
Structure (SMILES),composite z-score [1],composite z-score [2],composite z-score [3],composite z-score [4],composite z-score [5],composite z-score [6],z-score [7],composite z-score (Lefty1),composite z-score [8],z-score [9],composite z-score [10],z-score [11],z-score [12],z-score [13],z-score [14],composite z-score [15],composite z-score [16],composite z-score (Torsin-1A (Homo sapiens) [17]),composite z-score (Torsin-1A (Homo sapiens) [18]),composite z-score [19]
COC(=O)[C@@]1(Cc2ccccc2)[C@H]2c3cc(C(=O)N(C)C)n(Cc4ccc(C(F)(F)F)nc4)c3C[C@H]2CN1C(=O)c1ccccc1,0.0389,1.29,0.74,1.01,0.714,-0.428,0.353,-0.655,0.736,2.32 (inactive),0.598,-1.94 (inactive),-0.0691 (inactive),-0.189 (inactive),0.484 (inactive),2.08,0.433,0.167,0.511,-0.561
O=C(NCC(O)CO)C1N=C(c2ccc(OCCCO)cc2)N(c2ccccc2)O1 (stereo not given),0.703,0.697,-0.102,0.0565,1.38,1.32,0.42,0.876,0.471,-10.9 (active),0.41,-1.12 (inactive),2.56 (inactive),0.456 (inactive),-0.442 (inactive),-0.214,-0.0468,0.975,0.682,1.27
CN(C)CCCCNC(=O)[C@H]1C[C@H]2C(=O)N3CCC[C@H]3C(=O)N2[C@H]1c1cccc(OCCO)c1,1.96,0.74,1.02,0.311,1.21,0.382,-0.159,0.365,1.15,0.83 (inactive),-0.202,0.196 (inactive),-1.17 (inactive),0.0043 (inactive),-0.258 (inactive),1.89,-0.0403,-0.107,0.98,1.17
CC(C)=CCCC=C(C)C(O)C1C=CC2C(=O)N(c3ccccc3)C(=O)C2N1Nc1ccc(C#N)cc1 (stereo not given),1,1.21,0.901,0.972,1.31,0.333,-0.902,0.507,1.06,-1.32 (inactive),0.218,-2.81 (inactive),-1.21 (inactive),1.39 (inactive),-0.35 (inactive),0.555,0.0841,0.0747,0.536,0.335
CC(C)NC(=O)[C@@]1(C)c2ccccc2C(=O)N(Cc2ccccc2)[C@H]1c1ccc(CO)cc1,2.31,0.244,-0.226,-0.722,-0.4,-0.719,0.648,-0.189,0.948,-1.09 (inactive),-0.442,-2.24 (inactive),0.0156 (inactive),-0.592 (inactive),-1.08 (inactive),-1.23,-0.312,0.654,1.39,0.504
C=CCN1C(=O)[C@]2(O[C@H](CCn3cc([C@H](O)c4ccccc4)nn3)[C@@H]([Si](C)(C)c3ccc(OC)cc3)[C@@H]2C)c2cc(NC(=O)c3ccc(OC)cc3)ccc21,0.66,0.499,0.748,0.0903,1.23,0.307,0.997,0.794,0.422,-1.16 (inactive),0.0292,-3.84 (inactive),-1.5 (inactive),1.05 (inactive),-1.54 (inactive),-0.0759,0.117,-0.68,0.0247,1.36
C=CCOC(=O)[C@H]1[C@@H]2C(=O)O[C@@H](c3ccccc3)[C@@H](c3ccccc3)N2[C@@H](c2ccc(OCCOC(=O)[C@H]3C[C@H]4C(=O)N[C@@H](CC(C)C)C(=O)N4[C@H]3c3ccc(O)cc3)cc2)[C@]12C(=O)Nc1ccccc12,0.1,1.26,0.66,0.8,1.36,1.79,-1.48,1.39,0.624,-0.782 (inactive),0.809,-0.351 (inactive),-1.22 (inactive),-0.26 (inactive),0.146 (inactive),0.137,0.0544,0.739,1.18,2.06
C=C(C)[C@@H]1CC=C(C(O)C2C=CC3C(=O)N(C)C(=O)C3N2Nc2ccc([N+](=O)[O-])cc2[N+](=O)[O-])CC1 (stereo not given in full),0.607,1.27,0.512,1,1.24,-0.0675,1.88,0.424,0.799,0.511 (inactive),0.291,-0.181 (inactive),0.0728 (inactive),2.16 (inactive),0.386 (inactive),0.707,-0.0762,0.414,1.14,0.413
COc1ccc(NN2C(C(O)c3ccc(I)cc3)C=CC3C(=O)N(C4CCCCC4)C(=O)C32)cc1 (stereo not given),0.698,1.23,-0.0558,0.951,1.3,0.366,0.119,0.946,1.22,1.29 (inactive),0.404,-1.7 (inactive),-2.03 (inactive),0.435 (inactive),-0.469 (inactive),1.34,0.253,0.237,0.51,1.3
